The values that follow come from PubChem BioAssay (Tox21).

Inconclusive results are not listed. Values without a mark were called inactive. Active and inactive are the calls of the source. Unless noted, calls follow the shape of the dose curve; as a rule, active = well fitted curve in the direction sought with a large enough effect in the repeat runs; inconclusive = weak or mixed curves; inactive = no such curve, though single readings can be large; an effect the other way counts as inactive or inconclusive.

The nature of test [1]: qHTS assay to identify small molecule antagonists of the vitamin D receptor (VDR) signaling pathway - cell viability counter screen (AID 743225). Also: nearly all actives have a fitted effect of over 50% in size. Also: potency is read from the fitted curve at half-maximal effect. The settings on record: VDR-bla HEK293T viability, CellTiter-Glo luminescence, 16 h; series mostly up to 61 µM. The method, boiled down: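 Parallel cytotoxicity test: VDR-UAS-bla HEK 293T, 3 nM (final) 1-alpha,25-dihydroxyvitamin D3 with test compound, 16 h, 37C. Endpoint is CellTiter-Glo luminescence in the same wells.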

Test [2] is described as follows: qHTS assay to identify small molecule agonists of the NFkB signaling pathway - cell viability counter screen (AID 1159515; calls by dose curve; also: nearly all actives have a fitted effect of over 55% in size; also: potency is read from the fitted curve at half-maximal effect). The settings on record: NFkB-bla ME-180 viability, CellTiter-Glo luminescence, 5 h; series mostly up to 61 µM. The method, boiled down: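 Luminescence from CellTiter-Glo (30 min, room temperature) gives viability, measured in the same wells as the beta-lactamase reporter read. Cells were NFkB-bla ME-180, 2,000 per well, treated 5 hr with compounds.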

Test [3] can be described thus: qHTS assay to identify small molecule agonists of the endoplasmic reticulum stress response signaling pathway (AID 1159516; active = well fitted activation curve with a large enough effect in the signal ratio in the repeat runs, not every such curve was filed as active; the % refers to the signal ratio; also: % is scaled to controls: 0 for no effect and ±100 for the full control effect). The settings on record: ESRE-bla HeLa, ER stress beta-lactamase reporter, 5 h; series mostly up to 61 µM. Summed up: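 Read-out is beta-lactamase cleavage of a FRET substrate (405 nm excitation; 460 and 530 nm emissions) in ESRE-bla HeLa cells after a 5 hr compound exposure at 37 C. Substrate incubation ran 2 hr at room temperature.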
On the technique in general: Quantitative high-throughput screening tests each substance at several concentrations.

A short description of test [4]: qHTS assay to identify small molecule agonists of the endoplasmic reticulum stress response signaling pathway - cell viability counter screen (AID 1159517; calls by dose curve; also: nearly all actives have a fitted effect of over 50% in size; also: potency is read from the fitted curve at half-maximal effect). Particulars: ESRE-bla HeLa viability, CellTiter-Glo luminescence, 5 h; series mostly up to 61 µM. Summed up: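 Counter-screen wells were identical to the reporter wells. Cells were plated at 1,500 per well and dosed for 5 hr, then read for luminescence 30 min after CellTiter-Glo addition.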

Test [5] can be described thus: qHTS assay to identify small molecule antagonists of the retinoid-related orphan receptor gamma (ROR-gamma) signaling pathway - cell viability counter screen (AID 1159520). Also: nearly all actives have a fitted effect of over 50% in size. Also: potency is read from the fitted curve at half-maximal effect. As to activity, negative = cytotoxicity: % is scaled to controls: 0 for no effect and ±100 for the full control effect. Particulars: Tet-on RORgamma CHO cells viability, ATP luminescence, 16 h; series mostly up to 92.4 µM. The method, boiled down: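 Tet-on ROR gamma CHO cells were given compounds for 2 hr, then doxycycline hyclate at 1 uM final, and incubated 16 hr at 37 C. Viability was measured as ATP content by CellTiter-Glo luminescence.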

Test [6] concerns the target Nuclear receptor ROR-gamma (Homo sapiens) (UniProt P51449). Briefly: qHTS assay to identify small molecule antagonists of the retinoid-related orphan receptor gamma (ROR-gamma) signaling pathway (AID 1159521; also: nearly all actives have a fitted effect of over 50% in size; also: potency is read from the fitted curve at half-maximal effect;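 as to activity change, negative = inhibition: CHO cells with doxycycline inducible ROR-gamma driving an RORE luciferase reporter; top concentration of the series differs between compounds; % is scaled to controls: 0 for no effect and ±100 for the full control effect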). Particulars: Tet-on RORgamma CHO cells, RORE-luciferase, 16 h; series mostly up to 92.4 µM. The method, boiled down:
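Decreased RORE-driven luciferase luminescence indicates antagonism. Tet-on RORγ CHO cells received compound, then 1 uM final doxycycline 2 h later; signal read after 16 h incubation.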

Test [7] can be described thus: qHTS assay to identify small molecule agonists of the vitamin D receptor (VDR) signaling pathway - cell viability counter screen (AID 743224). Also: nearly all actives have a fitted effect of over 50% in size. Also: potency is read from the fitted curve at half-maximal effect. The settings on record: VDR-bla HEK293T viability, CellTiter-Glo luminescence, 16 h; series mostly up to 62.6 µM. Summed up: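 Luminescence from CellTiter-Glo, read after 30 min at room temperature, reports viability of VDR-bla cells treated with compounds for 16 h at 37C in the wells used for the beta-lactamase FRET read.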

Test [8] in a line: qHTS assay to identify small molecule agonists of the AP-1 signaling pathway (AID 1159526; calls by dose curve; also: % is scaled to controls: 0 for no effect and ±100 for the full control effect). The settings on record: ME-180 AP-1-bla reporter, beta-lactamase FRET ratio, 5 h; series mostly up to 76.8 µM.
Test [9] addresses Retinoic acid receptor RXR-alpha (Homo sapiens) (UniProt P19793). Briefly: qHTS assay to identify small molecule agonists of the RXR signaling pathway (AID 1159527; calls by dose curve; also: % is scaled to controls: 0 for no effect and ±100 for the full control effect; nearly all actives have a fitted effect of over 35% in size). The settings on record: HEK293T RXRa-UAS-bla, beta-lactamase ratio, 16 h; series mostly up to 76.8 µM. Summed up: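 16 hr incubation of compound-treated RXR-alpha-UAS-bla HEK 293T cells (2% charcoal-stripped FBS, 37 C) preceded a 2 hr room-temperature LiveBLAzer FRET substrate step and blue/green fluorescence measurement.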

Test [10] in a line: qHTS assay to identify small molecule agonists of the AP-1 signaling pathway - cell viability counter screen (AID 1159525; calls by dose curve; also: nearly all actives have a fitted effect of over 55% in size). The settings on record: ME-180 (cervical carcinoma) AP-1-bla cells viability, ATP luminescence, 5 h; series mostly up to 76.8 µM. Summed up: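 AP-1-bla ME-180 cells in Opti-MEM with 0.5% dialyzed FBS, compound exposure 5 h at 37 C in 15-point titration. Viability read in the same wells as ATP content by CellTiter-Glo luminescence, normalised to tetra-n-octylammonium bromide and DMSO controls.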

Sequence of Retinoic acid receptor RXR-alpha (Homo sapiens) (P19793 whole entry, looked up): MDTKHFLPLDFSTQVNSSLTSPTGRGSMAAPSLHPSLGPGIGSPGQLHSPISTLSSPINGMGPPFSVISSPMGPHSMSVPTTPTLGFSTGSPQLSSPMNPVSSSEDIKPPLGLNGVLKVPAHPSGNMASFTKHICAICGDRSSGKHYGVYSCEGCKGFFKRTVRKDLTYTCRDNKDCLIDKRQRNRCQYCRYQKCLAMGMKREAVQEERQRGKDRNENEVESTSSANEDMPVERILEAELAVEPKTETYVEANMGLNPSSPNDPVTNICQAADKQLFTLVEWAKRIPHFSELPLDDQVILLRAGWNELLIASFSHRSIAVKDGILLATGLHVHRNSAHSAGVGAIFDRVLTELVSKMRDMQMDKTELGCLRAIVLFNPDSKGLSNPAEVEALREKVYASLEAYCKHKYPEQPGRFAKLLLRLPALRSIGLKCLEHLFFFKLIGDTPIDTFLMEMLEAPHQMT

For the compound `CC(C)=CCC/C(C)=C/CC/C(C)=C/CO`, the Potency result in [1], in test [2], in test [3], in test [4], in [5] and in test [6] was “inactive” in each case.
For the compound `CCCCCCCCCCCCN1CCCCCC1=O`, the Potency was 30.9 µM (active) in test [7] and 54.9 µM (active) in test [2]. Further, the Potency result in [3], in test [4], in test [5] and in [6] was “inactive” throughout.
Turning to `C#CCN(C)CCCOc1ccc(Cl)cc1Cl`, the Potency result in [7], in test [1], in test [2], in test [3], in test [4] and in test [5] was “inactive” throughout. Further, the Potency entry in test [6], in [8] and in test [9] was “inactive” in each case.
Consider `CCCCCCCCCc1ccc(OCCOCCO)cc1`, for which the values for the Potency in test [7], in [1] and in test [6] were 20.5 µM (active), 18.3 µM (active) and 5.11 µM (active), respectively. For the same compound, the Potency result in test [2], in [3], in test [4] and in [5] was “inactive” in each case.
Turning to `C[Si](C)(CCCN)O[Si](C)(C)CCCN`, the Potency entry in test [7], in [1], in test [2], in test [3], in test [4] and in test [5] was “inactive” each time. Also, the Potency result in [6], in [8] and in test [9] was “inactive” in each case.
On to `C=CC(=O)OCCOCCOC(=O)C=C`, for which the Potency entry in test [2], in test [3] and in [4] was “inactive” each time. The Potency in test [5] is 13.7 µM (active).
For `CC(C)Nc1ccc(NC(C)C)c2c1C(=O)c1ccccc1C2=O`, the Potency result in test [7], in [1], in test [2], in test [3], in test [4] and in [10] was “inactive” throughout. The Potency in test [5] was 28.4 µM (active); in test [6] it was 25.3 µM (active).
In the case of `COc1ccc(C(=O)Nc2nc3ccccc3c(NCc3ccccc3)c2C#N)cc1`, the Potency result in test [7], in [1], in test [2], in test [3], in [4] and in [5] was “inactive” each time. Further, the Potency result in [6] and in [10] was “inactive” in each case.
Consider `Cc1cccc(Nc2ccccc2)c1`, for which the Potency result in test [7], in [1], in test [2], in test [3], in [4] and in [5] was “inactive” in each case. Also, the Potency entry in test [6] was “inactive”.
On to `CN1CCC(=C2c3ccccc3Sc3ccccc32)CC1`, for which the Potency entry in test [7], in test [2], in [3], in test [4], in test [5] and in test [10] was “inactive” in each case. The Potency in test [6] was 29.8 µM (active).
In the case of `CN1CCN(C(c2ccccc2)c2ccccc2)CC1`, the Potency result in [7], in test [1], in test [2], in test [3], in test [4] and in test [5] was “inactive” each time. For the same compound, the Potency result in [6] and in test [9] was “inactive” in each case.
Take `COc1ccc(C(=O)N2CCN(CC(=O)N3CCOCC3)CC2)cc1`: the Potency result in test [7], in test [1], in [2], in test [3], in test [4] and in test [5] was “inactive” throughout. For the same compound, the Potency result in test [6] and in [8] was “inactive” throughout.
In the case of `O=C(CS)Nc1ccccc1`, the Potency result in test [1], in test [2], in [3], in test [4], in [5] and in [6] was “inactive” each time. Moreover, the Potency result in test [8] is “inactive”.
For the compound `O=C1CCCCCCCCCCCC(=O)OCCO1`, the Potency result in [7], in [2], in [3], in test [4], in test [5] and in test [6] was “inactive” throughout. Moreover, the Potency entry in [10] was “inactive”.
Consider `CCCCCCOC(=O)NC(=N)c1ccc(NCc2nc3cc(C(=O)N(CCC(=O)OCC)c4ccccn4)ccc3n2C)cc1`, for which the Potency in [7] is 29.8 µM (active); in [2], 19 µM (active); in test [4], 21.3 µM (active); in test [6] it was 11.9 µM (active). The Potency entry in test [3] and in [5] was “inactive” throughout.
For the compound `CCCCC(CC)CN1C(=O)C2C3C=CC(C3)C2C1=O` (stereo unspecified), the Potency result in test [2], in [3], in [4], in [5] and in test [6] was “inactive” each time.
For `O=C(OCCc1ccccc1)c1ccccc1`, the Potency entry in [7], in test [1], in test [2], in [3], in [4] and in test [5] was “inactive” throughout. In test [6], the Potency entry is “inactive”.
As for `Cc1cc(N)c2cc(NC(=O)Nc3ccc4nc(C)cc(N)c4c3)ccc2n1`, the Potency entry in test [2], in test [3], in test [4] and in test [5] was “inactive” in each case.
Consider `Cc1cccc(C)c1OCC(=O)N[C@@H](Cc1ccccc1)[C@@H](O)C[C@H](Cc1ccccc1)NC(=O)[C@H](C(C)C)N1CCCNC1=O`, for which the Potency result in test [7], in [1], in test [3], in [4], in test [5] and in [8] was “inactive” in each case. The Potency in test [2] is 19 µM (active); in test [6], 29.8 µM (active).
As for `Cc1[nH]c(C)c(Cl)c(=O)c1Cl`, the Potency result in [7], in [1], in test [2], in test [3] and in test [4] was “inactive” in each case. Also, the activity, negative = cytotoxicity in test [5] is 3.57% [at 19 µM]. Further, the activity change, negative = inhibition in test [6] is -2.21% [at 19 µM]. The activation was -0.748% [at 15.8 µM] in test [8] and 5.66% [at 15.8 µM] in [9].
Take `CN(C)c1ccc(C(c2ccccc2)c2ccc(N(C)C)cc2)cc1`: the Potency result in test [7], in test [2], in test [3], in [4], in test [5] and in test [8] was “inactive” in each case. For the same compound, the Potency in [6] was 27.3 µM (active).
`CN(C)CCOC(c1ccccc1)c1ccc(Br)cc1` (stereo unspecified): the Potency entry in test [1], in test [2], in [3], in test [4], in test [5] and in test [6] was “inactive” each time. In addition, the Potency entry in test [10] was “inactive”.
For the compound `COc1cc2c(cc1OC)C(C(C(=O)N(CCc1ccc(OC)c(OC)c1OC)CCc1ccc(OC)c(OC)c1OC)c1ccccc1)=NCC2` (stereo unspecified), the Potency result in test [7], in [1], in test [2], in [3], in test [4] and in [5] was “inactive” in each case. The Potency result in [6], in test [8] and in test [9] was “inactive” in each case.
On to `C1CCCNCCC1`, for which the Potency result in [7], in test [1], in [2], in test [3], in test [4] and in test [5] was “inactive” each time. The Potency entry in test [6], in test [8] and in test [9] was “inactive” throughout.
Regarding `O=C(O)C1(C(=O)O)CCC1.[NH2-].[NH2-].[Pt+2]`, the Potency entry in test [7], in test [1], in [2], in test [3], in test [4] and in test [5] was “inactive” throughout. Also, the Potency entry in test [6], in test [8] and in test [9] was “inactive” in each case.
